PubChem BioAssay AID1159580 (chemical genetic matrix, 2015)
Where “and” joins values, the source holds several entries; their conditions need not be identical. Equal values may be shown once. The campaign covered roughly 5,500 compounds. About 2,000 (36%) were called active. Inconclusive results (about 18%) are left out. No stated cut-off is given here; in the data, active means normalized growth mostly below about 0.91 (no sharp cut-off); inconclusive means no clear call, values can overlap the other calls; inactive means mostly above about 0.92. Some of the results follow.

Assay: chemical genetic growth profiling, strain panel (AID 1159580);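 further: tested at 20 µM; growth read once vehicle control cultures reached saturation at 30 °C; 1 = growth at the plate median or of vehicle wells; lower values mean less growth of the strain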
Settings: S. cerevisiae deletion strains, growth OD

Measured: normalized growth

CN1CCC(=C2c3ccccc3CC(=O)c3sccc32)CC1
inactive: locus YAL013W, strain DEP1, active compounds read low 1.01 | locus YAL021C, strain ccr4, active compounds read low 0.985 | locus YAL026C, strain drs2, active compounds read low 0.981 | locus YAL030W, strain snc1, active compounds read low 0.975 | locus YAL040C, strain CLN3, active compounds read low 0.992 | locus YBL061C, strain skt5, active compounds read low 0.981 | locus YBR009C, strain hhf1, active compounds read low 1.02 | locus YBR021W, strain FUR4, active compounds read low 1.01 | locus YBR023C, strain chs3, active compounds read low 0.986 | locus YBR171W, strain sec66, active compounds read low 0.964 | locus YBR229C, strain ROT2, active compounds read low 0.999 | locus YBR231C, strain swc5, active compounds read low 0.964 | locus YBR279W, strain paf1, active compounds read low 0.994 | locus YCL011C, strain gbp2, active compounds read low 0.989 | locus YCL016C, strain dcc1, active compounds read low 1.04 | locus YCL029C, strain bik1, active compounds read low 1.02 | locus YCL061C, strain MRC1 (second series), active compounds read low 1 | locus YCL069W, strain vba3, active compounds read low 0.983 | locus YCR088W, strain abp1, active compounds read low 0.973 | locus YDL005C, strain med2, active compounds read low 0.991 | locus YDL035C, strain GPR1, active compounds read low 1.02 | locus YDL040C, strain nat1, active compounds read low 0.984 | locus YDL074C, strain BRE1, active compounds read low 1.02 | locus YDL101C, strain DUN1, active compounds read low 1.02 | locus YDL134C, strain PPH21, active compounds read low 1.01 | locus YDL185W, strain tfp1, active compounds read low 1.01 | locus YDL192W, strain arf1, active compounds read low 1.01 | locus YDR001C, strain nth1, active compounds read low 0.957 | locus YDR069C, strain doa4, active compounds read low 0.954 | locus YDR101C, strain arx1, active compounds read low 1.01 | locus YDR137W, strain rgp1, active compounds read low 0.974 | locus YDR150W, strain NUM1, active compounds read low 1 | locus YDR159W, strain sac3, active compounds read low 1.03 | locus YDR162C, strain NBP2, active compounds read low 1.01 | locus YDR195W, strain ref2 0.895 | locus YDR297W, strain sur2, active compounds read low 0.982 | locus YDR318W, strain mcm21, active compounds read low 1.02 | locus YDR334W, strain swr1, active compounds read low 0.928 | locus YDR335W, strain msn5, active compounds read low 0.977 | locus YDR363W, strain ESC2, active compounds read low 0.985 | locus YDR388W, active compounds read low 1.01 | locus YDR392W, strain spt3, active compounds read low 1.04 | locus YDR502C, strain sam2, active compounds read low 1.01 | locus YEL003W, strain gim4, active compounds read low 0.986 | locus YEL037C, strain rad23, active compounds read low 0.99 | locus YEL061C, strain CIN8 (second series), active compounds read low 0.966 | locus YEL061C, strain CIN8, active compounds read low 1.01 | locus YER002W, strain NOP16, active compounds read low 0.993 | locus YER015W, strain faa2, active compounds read low 1.01 | locus YER016W, strain bim1, active compounds read low 1 | locus YER110C, active compounds read low 1.01 | locus YER111C, strain swi4, active compounds read low 0.972 | locus YER155C, strain BEM2 (second series), active compounds read low 0.927 | locus YER155C, strain BEM2, active compounds read low 1 | locus YER167W, strain BCK2, active compounds read low 1 | locus YFR010W, strain ubp6, active compounds read low 0.958 | locus YGL078C, strain dbp3, active compounds read low 1.01 | locus YGL086W, strain mad1, active compounds read low 0.994 | locus YGL167C, strain pmr1, active compounds read low 0.964 | locus YGL173C, strain kem1, active compounds read low 0.984 | locus YGL227W, strain vid30, active compounds read low 0.984 | locus YGL240W, strain doc1, active compounds read low 0.957 | locus YGL248W, strain PDE1, active compounds read low 1.01 | locus YGL253W, strain hxk2, active compounds read low 1 | locus YGR078C, strain PAC10, active compounds read low 1.01 | locus YGR135W, strain pre9, active compounds read low 1 | locus YGR229C, strain SMI1, active compounds read low 0.999 and 0.99 | locus YGR252W, strain gcn5, active compounds read low 0.962 | locus YHR013C, strain ard1, active compounds read low 0.971 | locus YHR027C, strain rpn1, active compounds read low 0.992 | locus YHR030C, strain SLT2, active compounds read low 1.01 and 1.04 | locus YHR079C, strain IRE1 (second series), active compounds read low 1.02 | locus YHR079C, strain IRE1, active compounds read low 1.03 | locus YHR094C, strain hxt1, active compounds read low 1.01 | locus YHR129C, strain ARP1, active compounds read low 1 | locus YHR142W, strain chs7, active compounds read low 0.99 | locus YHR200W, strain rpn10, active compounds read low 1.02 | locus YIL066C, strain RNR3, active compounds read low 1.01 | locus YIL073C, strain SPO22, active compounds read low 1.06 | locus YIL125W, strain kgd1, active compounds read low 0.998 | locus YIR030C, strain dcg1, active compounds read low 1.01 | locus YJL092W, strain hpr5, active compounds read low 0.977 | locus YJL095W, strain BCK1 (second series), active compounds read low 0.973 | locus YJL095W, strain BCK1, active compounds read low 1.02 | locus YJL115W, strain asf1, active compounds read low 0.953 | locus YJL129C, strain trk1, active compounds read low 0.969 | locus YJL134W, strain LCB3, active compounds read low 1.01 | locus YJL154C, strain vps35, active compounds read low 0.968 | locus YJL164C, strain tpk1, active compounds read low 1.02 | locus YJL166W, strain qcr8, active compounds read low 0.95 | locus YJL168C, strain set2, active compounds read low 1.01 | locus YJL187C, strain SWE1 (second series), active compounds read low 1.02 | locus YJR043C, strain POL32, active compounds read low 1.02 | locus YJR066W, strain TOR1, active compounds read low 0.989 | locus YJR075W, strain HOC1, active compounds read low 1.01
